# Results reported in PubChem BioAssay (NCI).
# This is part of a sample that, as a whole, favours compounds with a hit. Of some 79,000 tested, about 15% had one in any assay. A number with no mark means an inactive call. Calls of active or inactive are those of the source. Cut-off read from the data, not from the text of the source: active = growth inhibition above about 70%; inactive = the rest.
# Tests used:
# [1] = NCI Yeast Anticancer Drug Screen. Data for the rad52 strain (AID 147);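 note: 0% = growth of vehicle-treated control cultures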; conditions: S. cerevisiae rad52 mutant growth inhibition, stronger effect = higher value
# Summary of the method: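 Screen used a yeast mutant impaired in DNA repair. After compound exposure, growth was measured. Values reflect inhibition compared with vehicle-treated cells.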
# [2] = NCI Yeast Anticancer Drug Screen. Data for the wt1 strain (AID 149);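 note: 0% = growth of vehicle-treated wt1 cultures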; conditions: S. cerevisiae wt1 strain (SPY 50644) growth inhibition, stronger effect = higher value
# Summary of the method: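 The wt1 strain was treated with compounds, and growth was compared with vehicle-treated cultures to give inhibition.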
# [3] = NCI Yeast Anticancer Drug Screen. Data for the rad50EPP+ strain (AID 151);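 note: 0% = growth of vehicle-treated control cultures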; conditions: S. cerevisiae rad50 mutant strain, stronger effect = higher value
# Summary of the method: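 Exposing the rad50EPP+ strain to each compound, growth was compared with vehicle-only cultures to give inhibition.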
# [4] = NCI Yeast Anticancer Drug Screen. Data for the mgt1 strain (AID 153); conditions: S. cerevisiae mgt1 mutant growth inhibition, stronger effect = higher value
# Summary of the method: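 Genetically defined yeast (mgt1) treated with compound; inhibition of growth expressed against vehicle-treated controls.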
# [5] = NCI Yeast Anticancer Drug Screen. Data for the rad50 strain (AID 155);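 note: 0% = growth of vehicle-only cultures of the same strain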; conditions: S. cerevisiae rad50 strain growth inhibition, stronger effect = higher value
# Summary of the method: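 Cells are treated with compound, grown, and their growth is then scored against vehicle-only cultures of the same repair-deficient yeast strain.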
# [6] = NCI Yeast Anticancer Drug Screen. Data for the mec2-1 strain (AID 157); conditions: S. cerevisiae mec2-1 strain, stronger effect = higher value
# Summary of the method: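 Readout is yeast growth inhibition, normalised to vehicle-treated controls, in the mec2-1 strain exposed to compound.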
# [7] = NCI Yeast Anticancer Drug Screen. Data for the rad14 strain (AID 159);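 note: 0% = growth of vehicle-treated control cultures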; conditions: S. cerevisiae rad14 strain growth inhibition, stronger effect = higher value
# Summary of the method: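 Readout: yeast growth inhibition, referenced to vehicle-only cultures. Strain bears a defined alteration in DNA damage repair.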
# [8] = NCI Yeast Anticancer Drug Screen. Data for the sgs1 mgt1 strain (AID 161);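 note: 0% = growth of cultures given vehicle only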; conditions: S. cerevisiae sgs1 mgt1 strain, stronger effect = higher value
# Summary of the method: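 Compounds are added to genetically altered yeast, and growth is compared with cultures given vehicle alone to give percent inhibition.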
# [9] = NCI Yeast Anticancer Drug Screen. Data for the CLN2oe strain (AID 163);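 note: 0% = growth of vehicle-only control cultures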; conditions: S. cerevisiae CLN2oe strain, stronger effect = higher value
# Summary of the method: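 Values reflect how much compound exposure reduced yeast growth, referenced to vehicle-exposed cells. Assay organism is a strain with a defined genetic change affecting cell-cycle control.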
# [10] = NCI Yeast Anticancer Drug Screen. Data for the cln2 rad14 strain (AID 165);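 note: 0% = growth equal to vehicle treated cultures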; conditions: S. cerevisiae cln2 rad14 strain, stronger effect = higher value
# Summary of the method: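 Relative to vehicle controls, growth inhibition of compound-treated cln2 rad14 yeast was recorded.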
# [11] = NCI Yeast Anticancer Drug Screen. Data for the bub3 strain (AID 167); conditions: S. cerevisiae bub3 mutant strain, stronger effect = higher value
# Summary of the method: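 Part of a panel of yeast mutants defective in DNA damage repair or cell cycle regulation. Each strain is grown with compound, and inhibition is calculated relative to solvent-treated cultures.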
# [12] = NCI Yeast Anticancer Drug Screen. Data for the wt2 strain (AID 169);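 note: 0% = growth of vehicle-treated yeast cultures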; conditions: S. cerevisiae wt2 strain growth inhibition, stronger effect = higher value
# Summary of the method: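 Values express reduction in yeast growth under compound treatment, referenced to vehicle-treated cells.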
# [13] = NCI Yeast Anticancer Drug Screen. Data for the mlh1 strain (AID 171);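 note: 0% = growth of vehicle-treated control cultures of the same strain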; conditions: S. cerevisiae mlh1 strain growth inhibition, stronger effect = higher value
# Summary of the method: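 Steps: expose the defined-mutant yeast strain to compound; expose a parallel culture to vehicle; measure growth; express compound effect as inhibition relative to the vehicle culture.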
# [14] = NCI Yeast Anticancer Drug Screen. Data for the rad18 strain (AID 177); conditions: S. cerevisiae rad18 mutant growth inhibition, stronger effect = higher value
# Summary of the method: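 A genetically defined yeast mutant impaired in DNA damage repair was treated with test compounds, then its growth was measured against cultures receiving vehicle alone.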
# [15] = NCI Yeast Anticancer Drug Screen. Data for the mlh1 rad18 strain (AID 175); conditions: S. cerevisiae mlh1 rad18 strain growth inhibition, stronger effect = higher value
# Summary of the method: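 Test agents were incubated with a yeast strain of defined genotype (DNA damage repair defect). Inhibition of growth was derived by comparison with vehicle-exposed cultures.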
# [16] = at 5.0 µM (retest, dose inferred, filed as 0.5)
# [17] = at 50.0 µM (retest, dose inferred, filed as 5.0)
smiles,measurement,setting,value
CCOC(=O)/C(=C\c1ccc(F)cc1)C(C)=O,growth inhibition,[1]; at 1.2 µM,-43%
same,growth inhibition,[1]; at 3.7 µM,-17%
same,growth inhibition,[1]; at 11.0 µM,57%
same,growth inhibition,[1]; at 33.0 µM,94% (active)
same,growth inhibition,[1]; at 100.0 µM,98% (active)
same,growth inhibition,[2]; at 1.2 µM,-17%
same,growth inhibition,[2]; at 3.7 µM,4%
same,growth inhibition,[2]; at 11.0 µM,48%
same,growth inhibition,[2]; at 33.0 µM,93% (active)
same,growth inhibition,[2]; at 100.0 µM,98% (active)
same,growth inhibition,[3]; at 1.2 µM,8%
same,growth inhibition,[3]; at 3.7 µM,30%
same,growth inhibition,[3]; at 11.0 µM,68%
same,growth inhibition,[3]; at 33.0 µM,93% (active)
same,growth inhibition,[3]; at 100.0 µM,98% (active)
same,growth inhibition,[4]; at 1.2 µM,-19%
same,growth inhibition,[4]; at 3.7 µM,6%
same,growth inhibition,[4]; at 11.0 µM,77% (active)
same,growth inhibition,[4]; at 33.0 µM,96% (active)
same,growth inhibition,[4]; at 100.0 µM,99% (active)
same,growth inhibition,[5]; at 1.2 µM,-7%
same,growth inhibition,[5]; at 3.7 µM,19%
same,growth inhibition,[5]; [16],30%
same,growth inhibition,[5]; at 11.0 µM,72% (active)
same,growth inhibition,[5]; at 33.0 µM,95% (active)
same,growth inhibition,[5]; [17],97% (active)
same,growth inhibition,[5]; at 50.0 µM,91.8% (active)
same,growth inhibition,[5]; at 100.0 µM,97% (active)
same,growth inhibition,[6]; at 1.2 µM,-43%
same,growth inhibition,[6]; at 3.7 µM,-3%
same,growth inhibition,[6]; [16],0%
same,growth inhibition,[6]; at 11.0 µM,74% (active)
same,growth inhibition,[6]; at 33.0 µM,95% (active)
same,growth inhibition,[6]; [17],98% (active)
same,growth inhibition,[6]; at 50.0 µM,93.8% (active)
same,growth inhibition,[6]; at 100.0 µM,97% (active)
same,growth inhibition,[7]; at 1.2 µM,-11%
same,growth inhibition,[7]; at 3.7 µM,-4%
same,growth inhibition,[7]; at 11.0 µM,61%
same,growth inhibition,[7]; at 33.0 µM,95% (active)
same,growth inhibition,[7]; at 100.0 µM,97% (active)
same,growth inhibition,[8]; [16],21%
same,growth inhibition,[8]; [17],97% (active)
same,growth inhibition,[8]; at 50.0 µM,93% (active)
same,growth inhibition,[9]; at 1.2 µM,6%
same,growth inhibition,[9]; at 3.7 µM,4%
same,growth inhibition,[9]; at 11.0 µM,67%
same,growth inhibition,[9]; at 33.0 µM,96% (active)
same,growth inhibition,[9]; at 100.0 µM,98% (active)
same,growth inhibition,[10]; [16],9%
same,growth inhibition,[10]; [17],93% (active)
same,growth inhibition,[10]; at 50.0 µM,89% (active)
same,growth inhibition,[11]; at 1.2 µM,9%
same,growth inhibition,[11]; at 3.7 µM,37%
same,growth inhibition,[11]; [16],48%
same,growth inhibition,[11]; at 11.0 µM,91% (active)
same,growth inhibition,[11]; at 33.0 µM,97% (active)
same,growth inhibition,[11]; [17],97% (active)
same,growth inhibition,[11]; at 50.0 µM,92.1% (active)
same,growth inhibition,[11]; at 100.0 µM,98% (active)
same,growth inhibition,[12]; at 1.2 µM,-35%
same,growth inhibition,[12]; at 3.7 µM,-17%
same,growth inhibition,[12]; at 11.0 µM,62%
same,growth inhibition,[12]; at 33.0 µM,95% (active)
same,growth inhibition,[12]; at 100.0 µM,98% (active)
same,growth inhibition,[13]; at 1.2 µM,2%
same,growth inhibition,[13]; at 3.7 µM,42%
same,growth inhibition,[13]; at 11.0 µM,88% (active)
same,growth inhibition,[13]; at 33.0 µM,97% (active)
same,growth inhibition,[13]; at 100.0 µM,97% (active)
same,growth inhibition,[14]; at 1.2 µM,-34%
same,growth inhibition,[14]; at 3.7 µM,14%
same,growth inhibition,[14]; at 11.0 µM,77% (active)
same,growth inhibition,[14]; at 33.0 µM,94% (active)
same,growth inhibition,[14]; at 100.0 µM,97% (active)
COc1cc2c(cc1O)[C@H](C)C(c1ccccc1OC)O2 (stereo partly drawn),growth inhibition,[1]; at 1.2 µM,-41%
same,growth inhibition,[1]; at 3.7 µM,-34%
same,growth inhibition,[1]; at 11.0 µM,-31%
same,growth inhibition,[1]; at 33.0 µM,-19%
same,growth inhibition,[1]; at 100.0 µM,96% (active)
same,growth inhibition,[2]; at 1.2 µM,-11%
same,growth inhibition,[2]; at 3.7 µM,-13%
same,growth inhibition,[2]; at 11.0 µM,-13%
same,growth inhibition,[2]; at 33.0 µM,-17%
same,growth inhibition,[2]; at 100.0 µM,96% (active)
same,growth inhibition,[3]; at 1.2 µM,-39%
same,growth inhibition,[3]; at 3.7 µM,-68%
same,growth inhibition,[3]; at 11.0 µM,-54%
same,growth inhibition,[3]; at 33.0 µM,-8%
same,growth inhibition,[3]; at 100.0 µM,19%
same,growth inhibition,[4]; at 1.2 µM,1%
same,growth inhibition,[4]; at 3.7 µM,5%
same,growth inhibition,[4]; at 11.0 µM,-4%
same,growth inhibition,[4]; at 33.0 µM,33%
same,growth inhibition,[4]; at 100.0 µM,97% (active)
same,growth inhibition,[5]; at 1.2 µM,-4%
same,growth inhibition,[5]; at 3.7 µM,-2%
same,growth inhibition,[5]; [16],-13%
same,growth inhibition,[5]; at 11.0 µM,-8%
same,growth inhibition,[5]; at 33.0 µM,4%
same,growth inhibition,[5]; [17],4%
same,growth inhibition,[5]; at 50.0 µM,15.5%
same,growth inhibition,[5]; at 100.0 µM,96% (active)
same,growth inhibition,[6]; at 1.2 µM,-27%
same,growth inhibition,[6]; at 3.7 µM,-15%
same,growth inhibition,[6]; [16],-44%
same,growth inhibition,[6]; at 11.0 µM,-20%
same,growth inhibition,[6]; at 33.0 µM,6%
same,growth inhibition,[6]; [17],13%
same,growth inhibition,[6]; at 50.0 µM,17.6%
same,growth inhibition,[6]; at 100.0 µM,95% (active)
same,growth inhibition,[7]; at 1.2 µM,-7%
same,growth inhibition,[7]; at 3.7 µM,-11%
same,growth inhibition,[7]; at 11.0 µM,-11%
same,growth inhibition,[7]; at 33.0 µM,7%
same,growth inhibition,[7]; at 100.0 µM,96% (active)
same,growth inhibition,[8]; [16],-16%
same,growth inhibition,[8]; [17],59%
same,growth inhibition,[8]; at 50.0 µM,68%
same,growth inhibition,[9]; at 1.2 µM,14%
same,growth inhibition,[9]; at 3.7 µM,9%
same,growth inhibition,[9]; at 11.0 µM,5%
same,growth inhibition,[9]; at 33.0 µM,18%
same,growth inhibition,[9]; at 100.0 µM,97% (active)
same,growth inhibition,[10]; [16],26%
same,growth inhibition,[10]; [17],24%
same,growth inhibition,[10]; at 50.0 µM,29.9%
same,growth inhibition,[11]; at 1.2 µM,24%
same,growth inhibition,[11]; at 3.7 µM,32%
same,growth inhibition,[11]; [16],20%
same,growth inhibition,[11]; at 11.0 µM,22%
same,growth inhibition,[11]; at 33.0 µM,55%
same,growth inhibition,[11]; [17],81% (active)
same,growth inhibition,[11]; at 50.0 µM,62.4%
same,growth inhibition,[11]; at 100.0 µM,97% (active)
same,growth inhibition,[12]; at 1.2 µM,-26%
same,growth inhibition,[12]; at 3.7 µM,-32%
same,growth inhibition,[12]; at 11.0 µM,-26%
same,growth inhibition,[12]; at 33.0 µM,-4%
same,growth inhibition,[12]; at 100.0 µM,96% (active)
same,growth inhibition,[13]; at 1.2 µM,17%
same,growth inhibition,[13]; at 3.7 µM,24%
same,growth inhibition,[13]; at 11.0 µM,-2%
same,growth inhibition,[13]; at 33.0 µM,47%
same,growth inhibition,[13]; at 100.0 µM,97% (active)
same,growth inhibition,[15]; [16],1%
same,growth inhibition,[15]; [17],22%
same,growth inhibition,[15]; at 50.0 µM,19.6%
same,growth inhibition,[14]; at 1.2 µM,-9%
same,growth inhibition,[14]; at 3.7 µM,-22%
same,growth inhibition,[14]; at 11.0 µM,11%
same,growth inhibition,[14]; at 33.0 µM,20%
same,growth inhibition,[14]; at 100.0 µM,94% (active)
